In PubChem BioAssay (NCATS):
Results filed as inconclusive are left out. Where a call stands in place of a potency, no number is given. The source made the active and inactive calls. Calls follow the shape of the dose curve; as a rule, active = well fitted curve in the direction sought with a large enough effect; inconclusive = small, poorly fitted or top-dose-only effect, or another doubt; inactive = no such curve, though single readings can be large; an effect the other way counts as inactive or inconclusive.

Tested on: Zika virus NS2B-NS3 protease (linked construct)
Experiment: 384 well plate NINDS Rhodamine confirmatory qHTS for Zika virus inhibitors (AID 1347164);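 also: fluorescence from protease cleavage of Ac-LKRR-rhodamine 110 substrate; nearly all actives have a fitted effect of over 65% in size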; also: potency is read from the fitted curve at half-maximal effect
Conditions: rhodamine-110 peptide substrate fluorescence; series mostly up to 1 mM
How it was run: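 Enzyme (final 5/30/60 nM) + cpd (DMSO), ~15 min; add Ac-LKRR-Rd 10 microM final; 25 min RT, dark; FI ex 485/em 538; normalized to no-enzyme, no-inhibitor ctrls; aprotinin intraplate ctrl.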
With O=C(Nc1ccc([N+](=O)[O-])cc1Cl)c1cc(Cl)ccc1O the Potency was 7940 nM (active).
In the case of Cc1ccc(C(=O)Nc2ccc(S(=O)(=O)O)c3cc(S(=O)(=O)O)cc(S(=O)(=O)O)c23)cc1NC(=O)c1cccc(NC(=O)Nc2cccc(C(=O)Nc3cc(C(=O)Nc4ccc(S(=O)(=O)O)c5cc(S(=O)(=O)O)cc(S(=O)(=O)O)c45)ccc3C)c2)c1, the Potency is reported as “inactive”.
For O=C1Cc2cc(CCN3CCN(c4nsc5ccccc45)CC3)c(Cl)cc2N1, the Potency was 2820 nM (active).

Biological target: Lysine-specific demethylase 5B (Homo sapiens) (UniProt Q9UGL1)
Sequence (Q9UGL1 whole entry, looked up): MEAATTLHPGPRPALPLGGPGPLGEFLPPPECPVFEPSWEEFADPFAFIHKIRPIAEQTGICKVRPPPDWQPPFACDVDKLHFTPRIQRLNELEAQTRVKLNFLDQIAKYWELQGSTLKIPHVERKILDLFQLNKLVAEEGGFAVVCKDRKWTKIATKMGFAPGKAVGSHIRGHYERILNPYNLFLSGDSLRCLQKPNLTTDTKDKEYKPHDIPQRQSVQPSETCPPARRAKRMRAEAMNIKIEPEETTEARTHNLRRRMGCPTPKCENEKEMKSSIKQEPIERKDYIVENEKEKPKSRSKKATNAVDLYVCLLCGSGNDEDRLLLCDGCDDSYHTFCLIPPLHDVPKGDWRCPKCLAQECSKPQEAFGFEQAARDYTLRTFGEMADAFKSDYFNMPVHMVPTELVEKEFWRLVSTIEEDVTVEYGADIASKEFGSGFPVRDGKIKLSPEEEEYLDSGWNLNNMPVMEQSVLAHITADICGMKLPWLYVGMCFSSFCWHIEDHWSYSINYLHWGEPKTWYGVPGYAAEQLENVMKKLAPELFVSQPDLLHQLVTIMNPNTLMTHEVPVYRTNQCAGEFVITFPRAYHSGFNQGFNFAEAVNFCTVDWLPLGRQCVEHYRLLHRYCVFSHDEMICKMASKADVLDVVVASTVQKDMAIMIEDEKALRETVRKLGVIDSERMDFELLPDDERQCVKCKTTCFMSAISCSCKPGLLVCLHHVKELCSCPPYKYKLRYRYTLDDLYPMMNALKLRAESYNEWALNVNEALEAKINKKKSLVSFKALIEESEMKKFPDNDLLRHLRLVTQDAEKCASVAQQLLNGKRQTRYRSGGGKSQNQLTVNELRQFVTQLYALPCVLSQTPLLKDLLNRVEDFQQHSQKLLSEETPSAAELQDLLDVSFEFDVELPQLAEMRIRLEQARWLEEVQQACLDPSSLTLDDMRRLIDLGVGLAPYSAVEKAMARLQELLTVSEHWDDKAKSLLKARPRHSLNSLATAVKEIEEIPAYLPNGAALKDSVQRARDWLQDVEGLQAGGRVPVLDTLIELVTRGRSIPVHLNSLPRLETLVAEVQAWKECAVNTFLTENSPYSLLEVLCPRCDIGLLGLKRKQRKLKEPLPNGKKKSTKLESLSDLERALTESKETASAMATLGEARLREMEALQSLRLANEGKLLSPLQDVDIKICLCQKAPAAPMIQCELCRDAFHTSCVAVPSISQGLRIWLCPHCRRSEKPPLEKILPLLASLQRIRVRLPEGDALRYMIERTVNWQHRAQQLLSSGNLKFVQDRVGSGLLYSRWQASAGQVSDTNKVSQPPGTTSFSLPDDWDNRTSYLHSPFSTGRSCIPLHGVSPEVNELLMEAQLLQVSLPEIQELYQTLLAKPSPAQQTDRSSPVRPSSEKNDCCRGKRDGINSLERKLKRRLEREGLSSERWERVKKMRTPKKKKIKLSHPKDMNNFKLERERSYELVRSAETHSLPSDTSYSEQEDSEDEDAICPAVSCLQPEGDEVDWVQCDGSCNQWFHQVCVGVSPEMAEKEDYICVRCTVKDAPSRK
Experiment: Optimization screen for KDM5B Histone Demethylases FDH coupled qHTS against the LOPAC library (AID 1347166)
Conditions: KDM5B demethylation, FDH-coupled NADH fluorescence (FDH is formaldehyde dehydrogenase); series mostly up to 57.5 µM
How it was run: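 KDM5BDeltaAP (200nM final) in 50mM HEPES pH 7.5, 0.01% Tween-20 was preincubated with compound for 10 min at room temperature. A substrate mix of 12.5uM H3K4Me3, 25uM a-ketoglutarate, ascorbate, Fe2+, NAD+ and formaldehyde dehydrogenase was then added. NADH fluorescence (340/450 nm) was read initially and after 30 min.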
For CS(=O)(=O)Nc1ccc([N+](=O)[O-])cc1Oc1ccccc1, the outcome was “inactive”.
For O=C(c1ccc(F)cc1)C1CCN(CCn2c(=O)[nH]c3ccccc3c2=O)CC1, the outcome was “inactive”.
For O=C(Nc1ccc([N+](=O)[O-])cc1Cl)c1cc(Cl)ccc1O, the outcome was “inactive”.
In the case of CCC1(C)CC(=O)NC1=O (stereo not given), the outcome is reported as “inactive”.
With Nc1c2c(nc3ccccc13)CCCC2 the outcome was “inactive”.
In the case of CNCCCC12CCC(c3ccccc31)c1ccccc12, the outcome is reported as “inactive”.
For CC(C)Cc1ccc(C(C)C(=O)O)cc1 (stereo not given), the outcome was “inactive”.
For O=c1c(O)c(-c2ccc(O)c(O)c2)oc2cc(O)cc(O)c12, the outcome was “inactive”.
With Nc1nnc(-c2cccc(Cl)c2Cl)c(N)n1 the outcome was “inactive”.
With NC12CC3CC(CC(C3)C1)C2 the outcome was “inactive”.
With Clc1ccc2c(c1)C(N1CCNCC1)=Nc1ccccc1O2 the outcome was “inactive”.
In the case of Cc1cc(C(C)(C)C)c(O)c(C)c1CC1=NCCN1, the outcome is reported as “inactive”.

Tested on: not listed separately
Experiment: Vero cells viability qHTS for Zika virus inhibitors (AID 1347167); also: potency is read from the fitted curve at half-maximal effect
Conditions: cytotoxicity counter-screen (Zika); series mostly up to 45.9 µM
How it was run: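 Luminescent ATP readout (CellTiter Glo) after 30 min at 37 degrees C gives viability; cells in DMEM + 4% FBS were treated 24 to 48 hours with compound, following overnight attachment.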
With O=C(c1ccc(F)cc1)C1CCN(CCn2c(=O)[nH]c3ccccc3c2=O)CC1 the Potency was “inactive”.
In the case of CC(C)(C)C(=O)Oc1ccc(S(=O)(=O)Nc2ccccc2C(=O)NCC(=O)O)cc1, the Potency is reported as “inactive”.
For O=C(Nc1ccc([N+](=O)[O-])cc1Cl)c1cc(Cl)ccc1O, the Potency was 415 nM (active).
With CC1COc2c(N3CCN(C)CC3)c(F)cc3c(=O)c(C(=O)O)cn1c23 (stereo not given) the Potency was “inactive”.
With O=C1Cc2cc(CCN3CCN(c4nsc5ccccc45)CC3)c(Cl)cc2N1 the Potency was “inactive”.
